Laboratory results from PubChem BioAssay AID1159580 (chemical genetic matrix, 2015).
About 2,000 (36%) of roughly 5,500 compounds were called active. Another 18% or so got no clear call; they are omitted. No stated cut-off is given here; in the data, active means normalized growth mostly below about 0.91 (no sharp cut-off); inconclusive means no clear call, values can overlap the other calls; inactive means mostly above about 0.92. The list shows a part of the results.

Test: chemical genetic growth profiling, strain panel (AID 1159580);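 further: tested at 20 µM; growth read once vehicle control cultures reached saturation at 30 °C; 1 = growth at the plate median or of vehicle wells; lower values mean less growth of the strain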
Conditions: S. cerevisiae deletion strains, growth OD

Measured: normalized growth

CN(C/C=C/C#CC(C)(C)C)Cc1cccc2ccccc12
inactive: locus YLR357W, strain rsc2, hits give low values 1.11
active: locus YAL021C, strain ccr4, hits give low values 0.121 | locus YAL026C, strain drs2, hits give low values 0.0882 | locus YAL030W, strain snc1, hits give low values 0.334 | locus YBL061C, strain skt5, hits give low values 0.256 | locus YBR009C, strain hhf1, hits give low values 0.293 | locus YBR023C, strain chs3, hits give low values 0.254 | locus YBR171W, strain sec66, hits give low values 0.793 | locus YBR231C, strain swc5, hits give low values 0.423 | locus YBR279W, strain paf1, hits give low values 0.376 | locus YCL011C, strain gbp2, hits give low values 0.228 | locus YCL016C, strain dcc1, hits give low values 0.334 | locus YCL061C, strain MRC1, hits give low values 0.478 | locus YCL069W, strain vba3, hits give low values 0.283 | locus YCR088W, strain abp1, hits give low values 0.498 | locus YDL005C, strain med2, hits give low values 0.246 | locus YDL040C, strain nat1, hits give low values 0.528 | locus YDR001C, strain nth1, hits give low values 0.573 | locus YDR069C, strain doa4, hits give low values 0.567 | locus YDR137W, strain rgp1, hits give low values 0.492 | locus YDR159W, strain sac3, hits give low values 0.512 | locus YDR195W, strain ref2 1.34 [resistant] | locus YDR297W, strain sur2, hits give low values 0.398 | locus YDR334W, strain swr1, hits give low values 0.492 | locus YDR335W, strain msn5, hits give low values 0.219 | locus YDR392W, strain spt3, hits give low values 0.163 | locus YEL003W, strain gim4, hits give low values 0.311 | locus YEL037C, strain rad23, hits give low values 0.372 | locus YEL061C, strain CIN8 (second series), hits give low values 0.444 | locus YER015W, strain faa2, hits give low values 0.384 | locus YER016W, strain bim1, hits give low values 0.484 | locus YER111C, strain swi4, hits give low values 0.417 | locus YER155C, strain BEM2 (second series), hits give low values 0.469 | locus YFR010W, strain ubp6, hits give low values 0.457 | locus YGL167C, strain pmr1, hits give low values 0.909 | locus YGL173C, strain kem1, hits give low values 0.488 | locus YGL227W, strain vid30, hits give low values 0.536 | locus YGL240W, strain doc1, hits give low values 0.459 | locus YGL253W, strain hxk2, hits give low values 0.208 | locus YHR013C, strain ard1, hits give low values 0.241 | locus YHR027C, strain rpn1, hits give low values 0.442 | locus YHR030C, strain SLT2, hits give low values 0.471 | locus YHR079C, strain IRE1, hits give low values 0.792 | locus YHR142W, strain chs7, hits give low values 0.174 | locus YJL092W, strain hpr5, hits give low values 0.468 | locus YJL095W, strain BCK1 (second series), hits give low values 0.0681 | locus YJL095W, strain BCK1, hits give low values 0.472 | locus YJL115W, strain asf1, hits give low values 0.664 | locus YJL129C, strain trk1, hits give low values 0.351 | locus YJL154C, strain vps35, hits give low values 0.649 | locus YJL164C, strain tpk1, hits give low values 0.215 | locus YJL166W, strain qcr8, hits give low values 0.266 | locus YJL187C, strain SWE1, hits give low values 0.272 | locus YJR066W, strain TOR1, hits give low values 0.683 | locus YKL160W, strain elf1, hits give low values 0.296 | locus YKR026C, strain gcn3, hits give low values 0.452 | locus YKR091W, strain srl3, hits give low values 0.626 | locus YLL001W, strain dnm1, hits give low values 0.37 | locus YLL026W, hits give low values 0.283 | locus YLL041C, strain sdh2, hits give low values 0.462 | locus YLR027C, strain aat2, hits give low values 0.225 | locus YLR113W, strain HOG1, hits give low values 0.807 | locus YLR221C, strain rsa3, hits give low values 0.25 | locus YLR258W, strain gsy2, hits give low values 0.285 | locus YLR262C, strain YPT6 (second series), hits give low values 0.397 | locus YLR320W, strain mms22, hits give low values 0.189 | locus YLR342W, strain FKS1, hits give low values 0.513 | locus YLR370C, strain arc18, hits give low values 0.405 | locus YLR384C, strain iki3, hits give low values 0.635 | locus YML120C, strain ndi1, hits give low values 0.325 | locus YMR058W, strain fet3, hits give low values 0.281 | locus YMR125W, strain sto1, hits give low values 0.533 | locus YMR129W, hits give low values 0.361 | locus YMR205C, strain PFK2, hits give low values 0.532 | locus YMR231W, strain pep5, hits give low values 0.188 | locus YNL071W, strain lat1, hits give low values 0.209 | locus YNL183C, strain NPR1, hits give low values 0.808 | locus YNL209W, strain ssb2, hits give low values 0.395 | locus YNL248C, strain rpa49, hits give low values 0.378 | locus YNL322C, strain KRE1 (second series), hits give low values 0.506 | locus YNR049C, strain mso1, hits give low values 0.562 | locus YOR001W, strain rrp6, hits give low values 0.26 | locus YOR070C, strain gyp1, hits give low values 0.166 | locus YOR080W, strain dia2, hits give low values 0.516 | locus YOR083W, strain WHI5, hits give low values 0.369 | locus YOR106W, strain vam3, hits give low values 0.187 | locus YOR231W, strain MKK1, hits give low values 0.769 | locus YOR265W, strain rbl2, hits give low values 0.432 | locus YOR270C, strain vph1, hits give low values 0.192 | locus YOR290C, strain snf2, hits give low values 0.305 | locus YPL051W, strain arl3, hits give low values 0.199 | locus YPL078C, strain atp4, hits give low values 0.373 | locus YPL106C, strain sse1, hits give low values 0.444 | locus YPL240C, strain hsp82, hits give low values 0.334 | locus YPL256C, strain CLN2, hits give low values 0.81
